By AC50 is commonly meant the concentration giving half of the maximal activity seen.

Records with an inconclusive call do not appear. Calls of active or inactive are those of the source. Rule for the calls, unless noted: active = hit-call score of the fitted dose curve at least 0.9, where 1 is the maximum; inconclusive = response in the unintended direction; inactive = score below 0.9.

A short description of assay [1]: TOX21_p53_BLA_p2_viability: Viability Assessment in the Tox21 HCT-116 p53 Agonism Beta-lactamase Assay, Phase 2 (AID 2283591).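 Note: compound exposure lasted 16 h at 37 °C; actives lower the ATP signal meaning cytotoxicity.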 The essentials:
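HCT116 p53-bla cells, 4000/well, dosed after 5 h plating (217-fold dilution of DMSO stocks) and incubated 16 h at 37C. Viability taken as cellular ATP by CellTiter-Glo luminescence after 30 min RT; signal loss marks cytotoxicity.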

Assay [2] has as its target Cellular tumor antigen p53 (Homo sapiens) (UniProt P04637). Kind of assay: TOX21_p53_BLA_p2_ratio: Tox21 HCT-116 p53 Agonism Beta-lactamase Assay, Ratio, Phase 2 (AID 2283592). The essentials:
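In this cell-based reporter format, HCT116 cells were dosed with chemicals delivered from DMSO by 217-fold dilution and incubated 16 h at 37C. Emission at 460 and 530 nm after 2 h CCF4-AM loading provided the ratio, fitted upward versus DMSO.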

Assay [3] can be described thus: TOX21_p53_BLA_p3_viability: Viability Assessment in the Tox21 HCT-116 p53 Agonism Beta-lactamase Assay, Phase 3 (AID 2283593).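 Note: cells exposed to compound for 16 h before reading.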 In a few lines: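 HCT116 cells, 4000/well, dosed 5 h after plating by pin transfer (217-fold dilution from DMSO stock) and incubated 16 h at 37C, 5% CO2. Viability read as ATP luminescence with CellTiter-Glo after 30 min at room temperature.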

In assay [4] the target is Cellular tumor antigen p53 (Homo sapiens) (UniProt P04637). The assay is described as follows: TOX21_p53_BLA_p3_ratio: Tox21 HCT-116 p53 Agonism Beta-lactamase Assay, Ratio, Phase 3 (AID 2283596). The essentials:
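HCT116 p53-bla cells (4000/well) given compound in DMSO (217-fold dilution) after 5 h, incubated 16 h at 37C. CCF4-AM substrate 2 h at room temperature; 460/530 nm emission ratio, gain fitted against DMSO.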

A short description of assay [5]: TOX21_p53_BLA_p4_viability: Viability Assessment in the Tox21 HCT-116 p53 Agonism Beta-lactamase Assay, Phase 4 (AID 2283597).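 Note: hits lower the luminescence signal meaning cytotoxicity.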 In a few lines:
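We seeded HCT116 p53 reporter cells at 4000/well and waited 5 h. We then added compounds in DMSO at a 217-fold dilution and incubated for 16 h. Viability was read as CellTiter-Glo luminescence after 30 min at RT.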

Assay [6] is described as follows: TOX21_p53_BLA_p5_viability: Viability Assessment in the Tox21 HCT-116 p53 Agonism Beta-lactamase Assay, Phase 5 (AID 2283600). In a few lines: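 Compounds, pinned from DMSO at 217-fold dilution, were left on the cells for 16 h. The viability endpoint was ATP content measured by CellTiter-Glo luminescence, where falling signal reflects cytotoxicity.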
The target of assay [7] is Cellular tumor antigen p53 (Homo sapiens) (UniProt P04637). Kind of assay: TOX21_p53_BLA_p4_ratio: Tox21 HCT-116 p53 Agonism Beta-lactamase Assay, Ratio, Phase 4 (AID 2283601). The essentials:
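HCT-116 p53 beta-lactamase reporter cells (4000/well) preincubated 5 h, then compound (217-fold dilution of DMSO stock) for 16 h at 37C. CCF4-AM substrate added 2 h at room temperature; 460/530 nm emission ratio fitted upward versus DMSO.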

The target of assay [8] is PGR (gene 5241) (UniProt P06401). The assay is described as follows: TOX21_PR_BLA_Followup_Antagonist_ratio: Tox21 HEK293 Progesterone Receptor (PR) Antagonism Beta-lactamase Follow-Up Assay, Ratio (AID 2283934). The essentials:
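PR-UAS-bla HEK293T cells in medium with 2% charcoal-stripped FBS were treated with compounds plus 1 nM (final) promegestone (R5020) for 16 hr at 37C. LiveBLAzer B/G FRET substrate was then added for 2 h at room temperature; signal is cleaved/uncleaved substrate ratio versus DMSO.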

Assay [9] in a line: TOX21_PR_BLA_Followup_Agonist_viability: Viability Assessment in the Tox21 HEK293 Progesterone Receptor (PR) Agonism Beta-lactamase Follow-Up Assay (AID 2283935).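 Note: signal loss means lower viability so actives are cytotoxic.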 The essentials: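 PR-UAS-bla HEK293T cells in 2% charcoal-stripped FBS medium, compound added after 6 hr plating, 16 hr at 37C/5% CO2. After bla FRET read, CellTiter-Glo added; luminescence read after 30 min at room temperature; signal loss marks cytotoxicity.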

Assay [10] in a line: TOX21_PR_BLA_Followup_Antagonist_viability: Viability Assessment in the Tox21 HEK293 Progesterone Receptor (PR) Antagonism Beta-lactamase Follow-Up Assay (AID 2283936).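 Note: hits lower the luminescence signal meaning cytotoxicity.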 The essentials: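 PR-UAS-bla HEK293T cells (3,000/well, 2% charcoal-stripped FBS) given compound plus R5020 agonist, 16 h at 37C. CellTiter-Glo added after bla read, 30 min at room temperature; luminescence loss indicates cytotoxicity.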

Assay [11] deals with PGR (gene 5241) (UniProt P06401). The assay is described as follows: TOX21_PR_LUC_Followup_Antagonist: Tox21 HEK293 Progesterone Receptor (PR) Antagonism Luciferase Follow-Up Assay (AID 2283938).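 Note: curve fitted upward as signal gain over DMSO baseline despite antagonist label.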 The essentials:
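Luminescence from ONE-Glo reagent, measured after 30 min at room temperature, served as readout. Cells (HEK293 carrying PR-A-luc) had been treated 16 h at 37C with DMSO-dissolved compounds. Activity was fitted against DMSO controls.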

A short description of assay [12]: TOX21_PR_LUC_Followup_Antagonist_viability: Viability Assessment in the Tox21 HEK293 Progesterone Receptor (PR) Antagonism Luciferase Follow-Up Assay (AID 2283940). The essentials: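 HEK293-PR-A-luc cells, precultured 5 days in assay medium with 10% charcoal-stripped FBS, were seeded at 3,000 cells/well, treated with compounds in DMSO for 16 h at 37C, and viability was read as cellular ATP by CellTiter-Glo luminescence.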

A short description of assay [13]: CCTE_Harrill_HTTr_Viability_MCF7: CCTE's 6-hour Cell Viability Assessment for the High-Throughput Transcriptomics (HTTr) Platform, in MCF-7 cells cultured in DMEM + 10% fetal bovine serum, Harrill Lab (AID 2284010; active = hit-call score of the fitted dose curve at least 0.9, where 1 is the maximum; inactive = score below 0.9). In a few lines: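 Membrane integrity was scored by high-content imaging of propidium iodide dye exclusion after a 6 h exposure across an eight-point dilution series. Data were fitted bidirectionally relative to DMSO as negative control and baseline.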

A short description of assay [14]: CCTE_Harrill_HTTr_Apoptosis_MCF7: CCTE's 6-hour Apoptosis Assessment for the High-Throughput Transcriptomics (HTTr) Platform, in MCF-7 cells cultured in DMEM + 10% fetal bovine serum, Harrill Lab (AID 2284011; active = hit-call score of the fitted dose curve at least 0.9, where 1 is the maximum; inactive = score below 0.9). The essentials:
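Read-out: CellEvent Caspase 3/7 Green signal by high content imaging, gain-of-signal indicating apoptosis. MCF-7 cells, DMEM + 10% FBS, eight-point dilution series, 6 h exposure. Curves fitted bidirectionally relative to DMSO negative control.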

A short description of assay [15]: CCTE_Harrill_HTTr_CellCount_MCF7: CCTE's Cell Proliferation Assessment for the High-Throughput Transcriptomics (HTTr) Platform, Harrill Lab (AID 2284012).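 Note: cells exposed to compound for six hours; intended direction is loss of nuclei count meaning fewer cells.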 In a few lines:
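MCF-7 cells were exposed for 6 h to an eight-point dilution series; Hoechst-labeled nuclei were counted by high content imaging. Curves were fitted bidirectionally against DMSO as negative control and baseline, with signal loss indicating reduced cell count.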

Assay [16] concerns the target Cellular tumor antigen p53 (Homo sapiens) (UniProt P04637). Kind of assay: TOX21_p53_BLA_p5_ratio: Tox21 HCT-116 p53 Agonism Beta-lactamase Assay, Ratio, Phase 5 (AID 2283599). In a few lines: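 HCT-116 p53-bla cells (4000/well) plated 5 h, dosed with compound (217-fold DMSO dilution) for 16 h at 37 C; CCF4-AM substrate 2 h at room temperature. Activity is the 460/530 nm emission ratio (405 nm excitation), fitted in gain-of-signal direction versus DMSO.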

Chain of Cellular tumor antigen p53 (Homo sapiens) (P04637 whole entry, looked up): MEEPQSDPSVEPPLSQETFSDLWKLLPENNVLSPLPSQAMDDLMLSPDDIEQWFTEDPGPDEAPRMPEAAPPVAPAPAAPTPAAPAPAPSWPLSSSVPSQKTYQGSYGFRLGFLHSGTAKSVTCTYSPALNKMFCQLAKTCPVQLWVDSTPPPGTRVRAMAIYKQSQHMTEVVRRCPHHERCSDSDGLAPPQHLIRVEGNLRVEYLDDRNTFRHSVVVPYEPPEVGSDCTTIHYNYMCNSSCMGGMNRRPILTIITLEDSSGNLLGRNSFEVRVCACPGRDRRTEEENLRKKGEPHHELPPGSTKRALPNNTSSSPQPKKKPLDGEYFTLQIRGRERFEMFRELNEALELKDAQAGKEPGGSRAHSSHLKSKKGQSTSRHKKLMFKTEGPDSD
Chain of PGR (gene 5241) (P06401 whole entry, looked up): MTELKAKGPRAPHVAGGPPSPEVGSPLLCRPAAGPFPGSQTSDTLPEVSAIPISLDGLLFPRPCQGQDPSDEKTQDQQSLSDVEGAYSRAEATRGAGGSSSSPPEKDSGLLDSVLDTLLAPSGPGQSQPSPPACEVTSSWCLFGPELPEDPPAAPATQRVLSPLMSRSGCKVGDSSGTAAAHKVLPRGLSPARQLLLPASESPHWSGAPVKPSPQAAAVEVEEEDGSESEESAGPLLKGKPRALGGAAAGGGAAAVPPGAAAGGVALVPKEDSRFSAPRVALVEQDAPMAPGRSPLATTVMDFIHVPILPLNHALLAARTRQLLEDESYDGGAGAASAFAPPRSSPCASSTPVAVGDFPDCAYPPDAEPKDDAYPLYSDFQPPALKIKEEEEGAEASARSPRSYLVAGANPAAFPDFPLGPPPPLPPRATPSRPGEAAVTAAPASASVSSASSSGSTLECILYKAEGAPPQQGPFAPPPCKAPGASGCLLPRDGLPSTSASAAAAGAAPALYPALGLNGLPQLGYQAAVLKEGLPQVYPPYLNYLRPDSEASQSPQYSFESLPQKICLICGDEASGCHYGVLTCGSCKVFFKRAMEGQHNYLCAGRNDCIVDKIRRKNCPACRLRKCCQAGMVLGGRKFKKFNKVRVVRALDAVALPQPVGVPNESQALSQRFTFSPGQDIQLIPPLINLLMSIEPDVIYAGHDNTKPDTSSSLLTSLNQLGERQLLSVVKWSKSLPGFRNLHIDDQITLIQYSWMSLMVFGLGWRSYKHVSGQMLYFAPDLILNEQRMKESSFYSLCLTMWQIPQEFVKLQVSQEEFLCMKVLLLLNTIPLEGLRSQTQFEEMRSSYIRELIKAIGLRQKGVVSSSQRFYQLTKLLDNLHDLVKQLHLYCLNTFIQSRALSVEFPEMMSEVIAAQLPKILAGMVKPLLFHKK

On to `O=C1Nc2ccc(Cl)cc2[C@@](C#CC2CC2)(C(F)(F)F)O1`, for which the AC50 in assay [1] is 37.1 µM (active); in assay [5] it was 36.3 µM (active); in assay [6], 38.3 µM (active); in [7], 43.5 µM (active); with PGR (gene 5241) [8] it was 17 µM (active). For the same compound, the outcome (in assay [2]; in [3]; in [4]; in assay [9]; in assay [10]; with PGR (gene 5241) [11]) was inactive. The outcome in [12], in [13], in [14] and in assay [15] was inactive.

For the compound `NC(=S)N/N=C/c1cccnc1`, the call in assay [1], in assay [2], in assay [3], in assay [4], in [5] and in assay [7] was inactive.

In the case of `CCCCCCCCCCCCOCCOCCOCCOCCOCCOCCOCCOCCOCCO`, the AC50 in assay [1] is 31.5 µM (active); in [2], 13.5 µM (active); in assay [3], 27 µM (active); in [4], 19.7 µM (active); in assay [5] it was 20 µM (active); in assay [6], 23 µM (active). For the same compound, the concentration at half-maximal activity (AC50) in assay [7] was 37.7 µM (active).

`CCCCCCCCOc1ccccc1C(=O)Nc1ccc(C(=O)OCC[N+](C)(CC)CC)cc1`: the AC50 in assay [1] was 28.9 µM (active); in assay [3], 30.5 µM (active); in [5], 19 µM (active); in assay [6], 32.8 µM (active). In addition, the result in assay [2], in [4] and in assay [7] was inactive.

For the compound `O=C1C(O)=C(O)C(=O)C(O)=C1O`, the result in assay [1], in assay [2], in assay [3], in [4], in assay [16] and in assay [6] was inactive.

`C[C@@H](O)[C@H]1C(=O)N2C(C(=O)[O-])=C(SC3Cn4cnc[n+]4C3)[C@H](C)[C@H]12` (stereo not given in full): the compound was classed as inactive in [1], in assay [2], in assay [3], in assay [4], in [16] and in [6].

In the case of `O=C(c1ccccc1O)c1ccccc1O`, the result in [1], in assay [2], in assay [3], in [4], in assay [5] and in assay [7] was inactive.

`CCCCCCCCCCCCCCNCCO`: the call in assay [1], in assay [2], in assay [3], in [4], in assay [16] and in assay [6] was inactive.

`CN(C)CCc1c[nH]c2ccc(CS(=O)(=O)N3CCCC3)cc12`: the outcome in assay [1], in assay [2], in [3], in assay [4], in [5] and in assay [7] was inactive.

With `Clc1ccc2cc3ccccc3cc2c1`, the compound was called inactive in [1], in [2], in [3], in assay [4], in assay [16] and in [6].

With `COC(=O)[C@@H](N)CS`, the call in assay [1], in [2], in [3], in assay [4], in [16] and in [6] was inactive.

Take `CC(Cl)=CCCl`: the outcome in assay [1], in assay [2], in [3], in assay [4], in assay [5] and in assay [7] was inactive.

As to `C[N+]1(C)[C@@H]2CC(OC(=O)C(O)(c3cccs3)c3cccs3)C[C@H]1[C@@H]1O[C@@H]12` (stereo not given in full), the call in [1], in assay [2], in assay [3], in assay [4], in assay [5] and in [7] was inactive.

On to `O=C1Nc2ccccc2C1=O`, for which the outcome in assay [1], in assay [2], in assay [3], in assay [4], in assay [16] and in assay [6] was inactive.

The values are drawn from PubChem BioAssay (EPA / NIEHS).
